Results with a measured potency or affinity are listed apart. The source made the active and inactive calls.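 Rule for the calls: active = curve fits scoring over 52 on a 0 to 100 blend rewarding potency under 10 µM and span over 20%; inactive = the rest.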
Biological target: ATP-dependent translocase ABCB1 (Homo sapiens) (UniProt P08183)
Assay: inhibition of P-gp mediated JC-1 efflux – Jurkat-DNR cells, flow cytometry, dose response (AID 1689)
Conditions: series mostly up to 66.6 µM; inhibition: at the top concentration

Chain of ATP-dependent translocase ABCB1 (Homo sapiens) (P08183 whole entry, looked up): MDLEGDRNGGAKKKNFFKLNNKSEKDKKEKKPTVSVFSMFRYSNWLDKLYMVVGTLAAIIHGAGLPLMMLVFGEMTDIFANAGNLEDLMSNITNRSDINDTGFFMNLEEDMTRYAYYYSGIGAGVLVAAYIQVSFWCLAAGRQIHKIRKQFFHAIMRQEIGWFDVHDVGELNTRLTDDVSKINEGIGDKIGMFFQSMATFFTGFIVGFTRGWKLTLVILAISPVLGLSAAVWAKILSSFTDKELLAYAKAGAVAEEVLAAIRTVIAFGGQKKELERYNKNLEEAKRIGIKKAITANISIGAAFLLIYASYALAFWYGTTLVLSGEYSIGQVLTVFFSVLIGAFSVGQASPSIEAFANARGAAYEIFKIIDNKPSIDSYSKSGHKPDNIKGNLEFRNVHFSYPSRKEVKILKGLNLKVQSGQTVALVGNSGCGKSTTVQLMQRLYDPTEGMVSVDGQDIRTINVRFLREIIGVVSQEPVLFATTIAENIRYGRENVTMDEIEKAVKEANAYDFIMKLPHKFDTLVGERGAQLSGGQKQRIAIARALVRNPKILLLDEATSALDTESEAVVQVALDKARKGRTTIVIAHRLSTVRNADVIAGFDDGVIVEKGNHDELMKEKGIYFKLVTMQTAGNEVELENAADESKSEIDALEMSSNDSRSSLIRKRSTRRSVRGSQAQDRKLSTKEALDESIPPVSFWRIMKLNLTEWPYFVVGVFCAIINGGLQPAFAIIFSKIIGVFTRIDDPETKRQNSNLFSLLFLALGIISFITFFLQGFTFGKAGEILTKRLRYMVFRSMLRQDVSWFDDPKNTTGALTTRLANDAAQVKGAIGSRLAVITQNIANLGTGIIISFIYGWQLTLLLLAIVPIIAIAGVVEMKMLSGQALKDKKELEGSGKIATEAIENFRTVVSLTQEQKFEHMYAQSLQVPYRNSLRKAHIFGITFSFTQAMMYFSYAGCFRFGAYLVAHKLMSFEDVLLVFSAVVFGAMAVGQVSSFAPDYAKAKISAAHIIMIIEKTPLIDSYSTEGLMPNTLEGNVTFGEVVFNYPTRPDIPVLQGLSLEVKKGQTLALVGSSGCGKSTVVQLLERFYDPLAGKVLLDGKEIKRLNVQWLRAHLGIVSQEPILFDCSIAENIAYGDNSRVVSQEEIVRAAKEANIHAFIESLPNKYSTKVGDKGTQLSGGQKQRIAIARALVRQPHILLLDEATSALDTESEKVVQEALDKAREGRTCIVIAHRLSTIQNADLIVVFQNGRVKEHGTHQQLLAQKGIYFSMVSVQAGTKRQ

inhibition, inactive:
COc1ccccc1Nc1nc2nonc2nc1N1CCCCC1C (stereo not drawn) 5.44%, CCCCN1/C(=C/c2ccc3ccccc3[n+]2CC)Sc2ccccc21 7.55%, N#CC(C#N)=C1C=C2C=C(N3CCOCC3)CCC2CC1 (stereo not drawn) -7.21%, CC1=NN(c2ccc([N+](=O)[O-])cc2)C(=O)/C1=C/N(C)C 27.7%, COC(=O)c1cc(NC(=O)c2ccccc2)c(=O)oc1/C=C/Nc1ccc(Oc2ccccc2)cc1 -244%, COC(=O)c1ccc(C(C(=O)NC2CCCCC2)N(Cc2ccccc2)C(=O)Cc2cccs2)cc1 (stereo not drawn) 35.9%, CNc1nc2cc([N+](=O)[O-])c([N+](=O)[O-])cc2nc1NC 10.5%, CN(C)c1ccc(/C=C2\SC(=S)N(Nc3ncc(C(F)(F)F)cc3Cl)C2=O)cc1 42%, COc1ccc2cc(C(=O)OC(C)C)sc(=O)c2c1OC 12.8%, CCCCN(C)C1=CC2=CC(=C(C#N)C#N)CCC2CC1 (stereo not drawn) 29.7%, CN1CCN(C2=CC3=CC(=C(C#N)C#N)CCC3CC2)CC1 (stereo not drawn) 44.9%, Cc1cc(C)c(C#N)c(SCc2c(F)cccc2[N+](=O)[O-])n1 14.2%, Cc1c(C(=O)Nc2ccc(F)cc2)c2ccccn2c1CCc1ccncc1 19.6%, N#CC(C#N)=C1C=C2C=C(N3CCCCCC3)CCC2CC1 (stereo not drawn) -21.8%, COc1ccc(CCNC(=O)COC(=O)/C=C/c2ccc(OC)c(OC)c2)cc1 -20.9%, CC(=O)Nc1ccc(Nc2ccc(S(=O)(=O)C(F)(F)F)cc2[N+](=O)[O-])cc1 15.1%, O=[N+]([O-])c1ccc(Nc2nc(Cl)nc(NCCO)n2)cc1 9.77%, CCN(CC)C1=CC2=CC(=C(C#N)C#N)CCC2CC1 (stereo not drawn) 98.6%

Source: PubChem BioAssay AID1689 (NMMLSC, 2009)
